# Results as given in PubChem BioAssay (NCI).
# Compounds without any hit were thinned out: in the full panel of roughly 79,000, 15% have a hit. Unmarked numbers belong to inactive results. Activity calls are given as the source filed them. No stated cut-off is given here; in the data, active means growth inhibition above about 70%; inactive means the rest.
# Legend:
# [1] = NCI Yeast Anticancer Drug Screen. Data for the rad50 strain (AID 155);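 further: 0% = growth of vehicle-only cultures of the same strain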; details: S. cerevisiae rad50 strain growth inhibition, stronger effect = higher value
# Procedure, shortened: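 Readout: growth inhibition relative to vehicle-treated cultures. Compound exposure was carried out in a genetically defined yeast strain deficient in DNA damage repair.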
# [2] = NCI Yeast Anticancer Drug Screen. Data for the mec2-1 strain (AID 157); details: S. cerevisiae mec2-1 strain, stronger effect = higher value
# Procedure, shortened: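 Test agents were screened against the mec2-1 yeast strain, with defined DNA repair or cell cycle alteration. Growth was scored as inhibition against vehicle-only controls.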
# [3] = NCI Yeast Anticancer Drug Screen. Data for the sgs1 mgt1 strain (AID 161);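 further: 0% = growth of cultures given vehicle only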; details: S. cerevisiae sgs1 mgt1 strain, stronger effect = higher value
# Procedure, shortened: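 Mutant yeast exposed to compound; growth scored against vehicle-only wells.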
# [4] = NCI Yeast Anticancer Drug Screen. Data for the cln2 rad14 strain (AID 165);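 further: 0% = growth equal to vehicle treated cultures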; details: S. cerevisiae cln2 rad14 strain, stronger effect = higher value
# Procedure, shortened: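 Growth of compound-exposed yeast (cln2 rad14 genotype) measured and expressed as inhibition relative to vehicle.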
# [5] = NCI Yeast Anticancer Drug Screen. Data for the bub3 strain (AID 167); details: S. cerevisiae bub3 mutant strain, stronger effect = higher value
# Procedure, shortened: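 Readout: yeast growth inhibition, expressed relative to vehicle-only wells. The test organism is a mutant strain from a panel with lesions in DNA repair or checkpoint genes.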
# [6] = NCI Yeast Anticancer Drug Screen. Data for the mlh1 rad18 strain (AID 175); details: S. cerevisiae mlh1 rad18 strain growth inhibition, stronger effect = higher value
# Procedure, shortened: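 In this whole-cell yeast screen, a strain with altered DNA damage repair is challenged with compound, and its growth is measured against matched vehicle-treated controls.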
# [7] = at 5.0 µM (retest, dose inferred, filed as 0.5)
# [8] = at 50.0 µM (retest, dose inferred, filed as 5.0)
SMILES,"growth inhibition [1, 7]","growth inhibition [1, 8]",growth inhibition ([1]; at 50.0 µM),"growth inhibition [2, 7]","growth inhibition [2, 8]",growth inhibition ([2]; at 50.0 µM),"growth inhibition [3, 7]","growth inhibition [3, 8]",growth inhibition ([3]; at 50.0 µM),"growth inhibition [4, 7]","growth inhibition [4, 8]",growth inhibition ([4]; at 50.0 µM),"growth inhibition [5, 7]","growth inhibition [5, 8]",growth inhibition ([5]; at 50.0 µM),"growth inhibition [6, 7]","growth inhibition [6, 8]",growth inhibition ([6]; at 50.0 µM)
C=CC1(c2ccc(OC)cc2)OCCCO1,-11%,99% (active),89.7% (active),-13%,99% (active),92.4% (active),-16%,99% (active),87.5% (active),27%,99% (active),88.7% (active),-27%,100% (active),90.8% (active),-16%,97% (active),89% (active)
Fc1ccc2c(c1)Nc1cc(F)cc(F)c1S2,-4%,54%,2.7%,-5%,12%,-2%,-4%,36%,65.7%,0%,1%,2.75%,-3%,5%,40.8%,-6%,48%,21.5%
CCC(/C=C/c1ccccc1)=N\Nc1ccccc1,11%,89% (active),47.7%,-10%,83% (active),79% (active),1%,91% (active),34.1%,-27%,76% (active),-12.3%,-15%,90% (active),87.3% (active),-13%,95% (active),74.4% (active)
O=S(=O)(Nc1ccc(-c2ccc(Cl)cc2)cc1)c1ccccc1,68%,97% (active),92.5% (active),58%,99% (active),93.2% (active),75% (active),-21%,97.8% (active),19%,90% (active),92.3% (active),38%,98% (active),95.8% (active),95% (active),98% (active),95% (active)
C=CCN1/C(=C/C=C\c2sc3ccccc3[n+]2CC=C)Sc2ccccc21,60%,98% (active),91.7% (active),80% (active),99% (active),93.6% (active),95% (active),99% (active),93.7% (active),93% (active),99% (active),93.5% (active),98% (active),99% (active),92.2% (active),90% (active),98% (active),91.8% (active)
CC(C)N(C(=O)C12C3C4C5(C#N)C3C1(C#N)C5C42I)C(C)C (configuration not stated),41%,41%,82% (active),22%,22%,48%,13%,13%,31.6%,12%,12%,68.5%,17%,17%,91.5% (active),11%,11%,46.4%
CCOC(=O)c1sc2[n+](c1C)C(=O)/C(=C/c1ccc([N+](=O)[O-])cc1)S2,4%,71% (active),95.5% (active),4%,74% (active),96.9% (active),16%,86% (active),97% (active),-4%,79% (active),90.5% (active),-23%,46%,96.8% (active),23%,89% (active),97% (active)
CCCOC(=O)C1CCCCC1C(=O)OCCC (configuration not stated),7%,-17%,0.8%,-1%,-15%,18.3%,-2%,16%,-10.1%,-4%,14%,71.2% (active),1%,-2%,5.3%,-7%,-4%,-12.7%
CC/C=C(\C)CC(C)O (configuration not stated),-3%,16%,64.9%,-4%,3%,43.8%,-3%,18%,77.6% (active),1%,9%,59.7%,1%,-5%,57%,-3%,8%,54.9%
O=C1CCC(c2ccccc2)=NN1c1nc2ccccc2s1,5%,90% (active),98.3% (active),-3%,79% (active),99.2% (active),0%,85% (active),99.2% (active),-3%,83% (active),99% (active),-6%,95% (active),99.3% (active),4%,93% (active),99.5% (active)
Cc1cc(=O)c2c(ccc3cc4ccccc4cc32)[nH]1,-6%,41%,66.8%,0%,58%,38.1%,-16%,54%,45.8%,-5%,17%,43.8%,-7%,22%,39.6%,14%,49%,59.1%
CCc1nc2ccc(N=NN(C)C)cc2[nH]1,21%,73% (active),84.5% (active),19%,80% (active),92% (active),18%,96% (active),74.2% (active),22%,87% (active),88.1% (active),18%,97% (active),88.5% (active),24%,91% (active),91.3% (active)
CN=S(=O)(OCCCCCCCCCOS(=O)(=NC)c1ccc(C)cc1)c1ccc(C)cc1 (configuration not stated),17%,12%,42.5%,14%,6%,70% (active),16%,15%,19.7%,29%,-1%,-5.85%,20%,20%,-35.3%,18%,11%,-80.8%
Cc1ccc(Cl)cc1NN,-1%,95% (active),96.5% (active),5%,97% (active),99.2% (active),2%,89% (active),48.6%,-1%,94% (active),97.6% (active),-2%,97% (active),96.9% (active),5%,96% (active),47.6%
O=C(/C=C(\C(=O)c1ccccc1)N(/C(=C/C(=O)c1ccccc1)C(=O)c1ccccc1)c1ccccc1)c1ccccc1,2%,30%,92.2% (active),-3%,13%,88.8% (active),-5%,30%,90.8% (active),-2%,-21%,83.5% (active),0%,34%,88.4% (active),0%,12%,92.7% (active)
CCCCCCCCCCCCCCCCCC[n+]1cccc(C(=O)N2CCOCC2)c1,91% (active),99% (active),99.8% (active),86% (active),100% (active),99.8% (active),99% (active),100% (active),99.8% (active),60%,99% (active),99.3% (active),86% (active),99% (active),99.7% (active),97% (active),100% (active),99.8% (active)
C/C(=N\NC(=S)N1CCN(c2cnccn2)CC1)c1ccccn1,24%,98% (active),91.4% (active),23%,99% (active),89.9% (active),19%,99% (active),86.1% (active),10%,99% (active),88.2% (active),30%,99% (active),85.3% (active),28%,99% (active),91.7% (active)
CN=C(N)N/N=C(\C)c1ccc2c(ccc3ccccc32)c1,11%,98% (active),89.2% (active),14%,99% (active),91.2% (active),13%,99% (active),90.8% (active),-3%,98% (active),91.3% (active),33%,99% (active),88.3% (active),35%,97% (active),91.7% (active)
Cc1c2ccccc2c(C)c2c1cc(F)c1ccccc12,32%,88% (active),96.1% (active),43%,92% (active),97.3% (active),46%,94% (active),96.4% (active),34%,91% (active),94.5% (active),21%,90% (active),94.8% (active),55%,89% (active),93.8% (active)
